Measured values reported in PubChem BioAssay (NCATS).
Values joined by “and” are separate entries in the source; they are usually repeats but may differ in a detail not shown here. Equal values may be shown once. Results filed as inconclusive are left out. Unmarked numbers belong to inactive results. Active and inactive are the calls of the source. Calls come from the whole dose curve; as a rule, active = well fitted cell-killing curve with a large enough effect; inconclusive = small, poorly fitted or top-dose-only effect, or effect the other way; inactive = no such curve, though single readings can be large or run the other way.

experiment: Viability qHTS for spleen associated tyrosine kinase inhibitor (SYKi) naive MV4-11 cells (AID 1963823); details: MV4-11 AML viability, CellTiter-Glo luminescence, 72 h; series mostly up to 45 µM; viability (% of control): at the top concentration; note: nearly all actives have a fitted effect of over 40% in size
Summary of the method: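 Seeding of 500 SYKi-naive MV4-11 cells per well onto pre-dispensed compounds preceded a 72 hr incubation at 37 C. Luminescent CellTiter-Glo signal, read after 10 min at room temperature, reflected viable cells.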
Potency is the fitted concentration of half-maximal effect.

SMILES	Potency	viability (% of control)
Cc1cc(OCCCc2c3n(c4c(-c5c(C)nn(C)c5C)c(Cl)ccc24)[C@H](C)CN(c2cn(C)c4ccc(C(=O)O)cc24)C3=O)cc(C)c1Cl	0.742 µM (active)	–
CCN1CCN(c2cc(-c3ccc(F)cc3)c3c(n2)CCCCCC3)CC1	–	88%
CCOC(=O)[C@H](CCc1ccccc1)N[C@@H](C)C(=O)N1[C@H](C(=O)O)C[C@@H]2CCC[C@@H]21	–	74.1%
Brc1c(NC2=NCCN2)ccc2nccnc12	–	78.4%
CC(=O)N[C@H]1[C@H](O[C@@H]2c3ccc(c(Cl)c3)Oc3cc4cc(c3O[C@@H]3O[C@H](CO)[C@@H](O)[C@H](O)[C@H]3NC(=O)CCCCCCCC(C)C)Oc3ccc(cc3Cl)C[C@H]3NC(=O)[C@H](N)c5ccc(O)c(c5)Oc5cc(O)cc(c5)[C@H](NC3=O)C(=O)N[C@H]4C(=O)N[C@H]3C(=O)N[C@@H]2C(=O)N[C@@H](C(=O)O)c2cc(O)cc(O[C@H]4O[C@H](CO)[C@@H](O)[C@H](O)[C@@H]4O)c2-c2cc3ccc2O)O[C@H](CO)[C@@H](O)[C@@H]1O	–	84.1%
CCC1Nc2cc(Cl)c(S(N)(=O)=O)cc2S(=O)(=O)N1 (stereo not given)	–	80.1%
O=C(/C=C/c1cccc(S(=O)(=O)Nc2ccccc2)c1)NO	563 nM (active) and 417 nM (active)	–
Nc1ccc(C(=O)OCC(O)CO)cc1 (stereo not given)	–	76.3%
CO[C@@]1(NC(=O)C(C(=O)O)c2ccc(O)cc2)C(=O)N2C(C(=O)O)=C(CSc3nnnn3C)CO[C@@H]21 (stereo not given in full)	–	58.5%
Cc1ccc(-c2ncc(Cl)cc2-c2ccc(S(C)(=O)=O)cc2)cn1	–	80.8%
CNCc1ccc(-c2cc(-c3nc(-c4ccc(S(=O)(=O)C(C)C)cc4)cnc3N)on2)cc1	0.259 µM (active)	–
CCCCCCCCCCCCCCCC[N+](C)(C)CCN(Cc1ccc(OC)cc1)c1ncccn1	2.66 µM (active)	–
NCC1CCN(c2nccc(-c3ccc4ccccc4c3)n2)CC1	1.16 µM (active)	–
O=C(O)c1ccccc1C(=O)Nc1ccc(S(=O)(=O)Nc2nccs2)cc1	–	66.8%
CCN[C@H]1CN(CCCOC)S(=O)(=O)c2sc(S(N)(=O)=O)cc21	–	56.9%
CNC(=O)[C@H](Cc1c[nH]c2ccccc12)NC(=O)[C@@H](CC(=O)NO)CC(C)C	9.34 µM (active)	–
CC[C@@H](C)Nc1cc(C(=O)NC2CC3CC[C@@H](C2)N3c2ccc(C(=O)C3CC3)cn2)c(C)cc1C(N)=O (stereo not given in full)	0.013 µM (active)	–
O=C(O)C(S)C(S)C(=O)O (stereo not given)	–	85.6%
O=[N+]([O-])c1ccc(O)c2ncccc12	2.99 µM (active) and 4.68 µM (active)	–
Cc1cc(-c2nc3cc(F)ccc3s2)ccc1NC(=O)[C@@H](N)CCCCN	2.31 µM (active)	–

SMILES	Potency	viability (% of control)
Cc1ccc([N+](=O)[O-])cc1S(=O)(=O)N(C)/N=C/c1cnc2ccc(Br)cn12	16.4 nM (active) and 26.3 nM (active)	–
C[C@H]1[C@H](O)O[C@@H]2O[C@@]3(C)CC[C@H]4[C@H](C)CC[C@@H]1[C@@]24OO3	0.731 µM (active)	–
C[N+](C)(C)CCOC(=O)CCC(=O)OCC[N+](C)(C)C	–	106%
Cc1c(-c2ccccc2)oc2c(C(=O)OCCN3CCCCC3)cccc2c1=O	–	57.8%
O=C1NCCN1CCN1CCC(c2cn(-c3ccc(F)cc3)c3ccc(Cl)cc23)CC1	0.668 µM (active)	–
Cc1ccc(S(=O)(=O)Cc2nc(-c3ccc(C(=O)NCc4cccnc4)cc3)oc2C)cc1	0.0118 µM (active)	–
O=C(CCCCCCNC(=O)c1cnc(N(c2ccccc2)c2ccccc2Cl)nc1)NO	3.32 µM (active)	–
O=C(O)CNC(=O)c1nc(Cl)c2ccccc2c1O	–	63.8%
O=[N+]([O-])c1cncn1CCN1CCOCC1	–	53.9%
C[C@@H](OC[C@@]1(c2ccccc2)CC[C@]2(CCC(=O)N2)CN1)c1cc(C(F)(F)F)cc(C(F)(F)F)c1	7.42 µM (active)	–
C=CCc1cccc(/C=N/NC(=O)CN2CCN(Cc3ccccc3)CC2)c1O	7.42 µM (active)	–
Cc1ccc(C(C)OC(=O)C2(C)CCC(C(=O)O)C2(C)C)cc1 (stereo not given)	–	59.3%
c1ccc(Cn2c(-c3ccc(OCC(C4CCNCC4)n4c(-c5ccccc5)nc5ccccc54)cc3)nc3ccccc32)cc1 (stereo not given)	5.25 µM (active)	–
CC/C=C(\C(=O)N[C@@H]1C(=O)N2C(C(=O)OCOC(=O)C(C)(C)C)=C(COC(N)=O)CS[C@H]12)c1csc(N)n1	–	71.5%
CN1CC(=O)N2[C@H](c3ccc4c(c3)OCO4)c3[nH]c4ccccc4c3C[C@@H]2C1=O	inactive	–
CN(C(=O)c1c(O)c2ccccc2n(C)c1=O)c1ccccc1	–	26.9%
Cc1ccc2c(Cl)cc(Cl)c(O)c2n1	–	86.4%
O=C1[C@H](CC[C@H](O)c2ccc(F)cc2)[C@@H](c2ccc(O)cc2)N1c1ccc(F)cc1	20.6 µM (active) and 20.9 µM (active)	–
O=C(CCCCCCC(=O)N/N=C/c1ccc(N(c2ccccc2)c2ccccc2)cc1)NO	4.17 µM (active)	–
CCCCCN(CCCCC)C(=O)C(CCC(=O)O)NC(=O)c1ccc(Cl)c(Cl)c1 (stereo not given)	–	51.6%
